High-throughput results as filed in PubChem.
Most compounds without a hit are left out; they make up all but 2.5% or so of the library.
L3MBTL1 inh = blocks human L3MBTL1; Q9Y468; AlphaScreen L3MBTL1–H3K9me1 peptide binding; Potency, µM (doses to about 57.1 µM), for the others: top-dose activity, negative = inhibition, hits mostly inhibitors; 230,000 tested, 0.66% active; AID 485360; further: on the % scale 0 is the no-effect control and ±100 the full control effect; nearly all actives have a fitted effect of over 60% in size
Target sequence (Q9Y468 whole entry, looked up): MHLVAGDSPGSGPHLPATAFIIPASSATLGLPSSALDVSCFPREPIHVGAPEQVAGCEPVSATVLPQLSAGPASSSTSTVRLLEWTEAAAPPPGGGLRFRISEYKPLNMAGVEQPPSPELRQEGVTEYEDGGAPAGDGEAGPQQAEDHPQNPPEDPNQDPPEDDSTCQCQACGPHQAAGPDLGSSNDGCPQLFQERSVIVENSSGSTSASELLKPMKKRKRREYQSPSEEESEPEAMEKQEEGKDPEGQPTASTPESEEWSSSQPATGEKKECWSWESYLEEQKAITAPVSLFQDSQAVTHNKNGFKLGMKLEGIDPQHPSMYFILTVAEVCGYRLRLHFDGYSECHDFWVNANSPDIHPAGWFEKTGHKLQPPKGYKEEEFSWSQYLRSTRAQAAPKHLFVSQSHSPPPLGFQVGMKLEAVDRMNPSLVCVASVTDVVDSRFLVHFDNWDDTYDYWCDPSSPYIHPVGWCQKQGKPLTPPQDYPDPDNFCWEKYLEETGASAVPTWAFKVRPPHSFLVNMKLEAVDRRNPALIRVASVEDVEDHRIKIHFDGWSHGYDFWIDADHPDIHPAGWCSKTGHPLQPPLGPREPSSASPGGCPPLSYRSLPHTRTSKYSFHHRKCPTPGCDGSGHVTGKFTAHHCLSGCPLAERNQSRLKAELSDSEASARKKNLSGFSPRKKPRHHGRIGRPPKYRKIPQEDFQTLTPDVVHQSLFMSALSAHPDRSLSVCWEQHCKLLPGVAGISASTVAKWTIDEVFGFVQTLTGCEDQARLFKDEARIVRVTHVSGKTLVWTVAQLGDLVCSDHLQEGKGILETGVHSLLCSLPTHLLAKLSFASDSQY
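L3MBTL1 50 nM + b-AHA-H3(1-15)K9me1 75 nM, 30 min RT; compound added, 30 min RT; streptavidin donor/Ni-chelate acceptor beads 10 ug/mL each final, 30 min RT dark; AlphaScreen read.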
POLH inh = inhibitors of human DNA polymerase eta. recombinant Pol eta, fluorescent DNA replication assay. Potency, µM (series often up to 114 µM), inactives show at the highest dose activity change, negative = inhibition, actives largely listed as inhibitors. Q9Y253. 390,000 tested, 1.2% active; further: on the % scale 0 is the no-effect control and ±100 the full control effect
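Pol eta at 10 nM preincubated with compounds 15 min at room temperature; reaction started with fluorescent substrate (50 nM final) and read kinetically at 0 and 10 min.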
Pol beta inh = inhibitors of human DNA polymerase beta. Pol beta primer extension/strand displacement, fluorescence kinetic. Potency, µM (highest dose often 114 µM), inactives show at the highest dose activity change, negative = inhibition, actives largely listed as inhibitors. P06746. 340,000 tested, 1.3% active; further: on the % scale 0 is the no-effect control and ±100 the full control effect
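Enzyme-only controls used 10 nM Pol beta; buffer lacking enzyme served as negative control. Compound preincubated 15 min, then 50 nM substrate added; 0 and 10 min reads at room temperature.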
POLK inh = inhibitors of human DNA polymerase kappa; 400,000 tested, 0.53% active; purified Pol kappa, fluorescent DNA synthesis assay, 10 min; Potency, µM (titrated, usually from 107 µM), for the others: at the top dose activity, negative = inhibition, actives largely listed as inhibitors; Q9UBT6; further: on the % scale 0 is the no-effect control and ±100 the full control effect
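Inhibition of 10 nM Pol kappa is measured by a fluorescent read-out at 0 and 10 min following addition of 50 nM substrate (final), with a 15-min room-temperature compound preincubation.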
POLI inh = inhibitors of human DNA polymerase iota. Potency, µM (highest dose often 115 µM), inactives show at the top dose activity, negative = inhibition, usual class: inhibitors. 390,000 tested, 1% active. Pol iota fluorescent replication assay, 10 min. Q9UNA4
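Pol iota at 10 nM preincubated 15 min with compounds at room temperature; reaction started with fluorescent substrate, 50 nM final. Fluorescence read kinetically at 0 and 10 min; buffer-only wells as negative control.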
APEX1 inh = APE1 (human) endonuclease inhibition. P27695. recombinant APE1, TAMRA/BHQ-2 abasic DNA cleavage fluorescence. Potency, µM (series often up to 65.8 µM), for the others: top-dose activity change, negative = inhibition, hits mostly inhibitors. 350,000 tested, 0.35% active;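 further: plate controls were vehicle for no effect and reference inhibitor for full effect; nearly all actives have a fitted effect of over 55% in size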
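Enzyme (0.75 nM final) and test compound are incubated 15 min at room temperature before adding 50 nM quenched THF abasic-site duplex. Cleavage dequenches TAMRA, followed at 525/598 nm over three reads one minute apart.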
* = called active by the depositor; ? = inconclusive; . = not tested or not shown; [ ] = dose if it differs, or a comment. The call rests on the fitted dose curve; in most records, active means well fitted curve in the direction sought with a large enough effect; inconclusive means small, poorly fitted or top-dose-only effect, or another doubt; inactive means no such curve, though single readings can be large; an effect the other way counts as inactive or inconclusive. Potency means the concentration at half of the fitted maximal effect.

SMILES	L3MBTL1 inh	POLH inh	Pol beta inh	POLK inh	POLI inh	APEX1 inh
Cc1c(CCO)sc[n+]1CC(=O)c1ccccc1	.	.	.	-5.8%	?	.
O=c1ccc2ccc(O)c(O)c2o1	.	?	14.1µM*	9.47µM*	23.8µM*	12.6µM*
O=C(NCCCn1ccnc1)C1CCN(S(=O)(=O)c2cc([N+](=O)[O-])ccc2Cl)CC1	1.7%	-2.7%	.	-11.0%	3.7%	48.3%
Cc1ccc(Cl)cc1NC(=O)Cn1ncc2c(C)n(Cc3ccccc3F)c(C)c2c1=O	.	?	12.6µM*	-31.9%	?	.
O=C1C2CC3N1CCC31c3ccccc3-n3c1c2ccc3=O (configuration not stated)	.	-25.9%	.	-12.8%	-7.0%	.
COC(=O)c1c(NC(=O)COC(=O)[C@@H](NS(=O)(=O)c2cccc(Cl)c2)C(C)C)sc2c1CCC2	2.7%	-26.5%	3.0%	-2.8%	15.2%	-10.3%
O=C1c2cccc3c(O)ccc(c23)C(=O)N1Cc1ccco1	?	31.6µM*	?	?	20µM*	-10.3%
O=C(CSc1nnc(-c2cccc(F)c2)c(-c2cccc(F)c2)n1)NC1CCCCC1	.	3.2%	29.6%	-1.0%[60.1 µM]	13.8%	.
CC(=O)n1cc(N(C(=O)CCl)c2ccc([N+](=O)[O-])cc2)c2ccccc21	-8.4%	39.8µM*	-11.3%	-0.7%	?	2.7%
CCC(C)NC(=O)c1cc2cc3ccc(OC)cc3nc2s1 (configuration not stated)	.	?	50.1µM*	?	-15.1%	-2.1%
O=C1C=C(Nc2ccccc2O)c2ccccc2C1=O	-24.2%	25.1µM*	9.7%	-9.3%	31.6µM*	-7.7%
Cc1ccccc1OCC(=O)NCC(=O)N/N=C/c1ccc(Br)o1	-8.4%	25.1µM*	?	-5.1%	-11.4%	-3.4%
CC(Oc1ccccc1)C(=O)Nc1nc(-c2ccncc2)cs1 (configuration not stated)	0.1%	8.8%	.	-14.1%	-2.0%	11.1%
O=C(Nc1ccc(S(=O)(=O)N2CCCC2)cc1)C1CC(=O)N(CCc2ccccc2)C1 (configuration not stated)	.	3.1%	.	.	.	.
CC(/C=C/C1[C@H](C)C[C@H](O[C@@H]2O[C@H](CO)[C@@H](O)[C@H](O)[C@H]2O)CC1(C)C)O[C@H]1O[C@H](CO)[C@@H](O)[C@H](O)[C@H]1O (some centres not stated)	-4.2%	-9.5%	.	7.6%	-12.7%	2.7%
Cc1noc(C)c1CSCC(=O)OCC(=O)Nc1ccc(OC(F)(F)F)cc1	.	-12.5%	.	.	.	.
COc1ccc(NC2CCCN(C(=O)CCN3CCCO3)C2)cc1 (configuration not stated)	.	-10.2%	1.4%	-4.2%	38.3%	7.0%
N=c1c(S(=O)(=O)c2ccc(Cl)cc2)cc2c(=O)n3ccccc3nc2n1Cc1ccco1	.	?	8.91µM*	8.5%	?	-7.0%
O=C(NCc1ccco1)c1cccn2c(=O)c3cc4ccccc4cc3nc12	.	.	14.1µM*	.	.	?
COc1ccc(NC(=O)/C(C#N)=C\c2ccc(-c3cccc(C(=O)O)c3C)o2)cc1	?	22.4µM*	7.94µM*	?	?	-38.6%
Cc1ccc(CN2CCNC(=O)C2CC(=O)NCCCn2nnc3ccccc32)cc1 (configuration not stated)	.	-7.3%	.	.	.	.
COc1ccc(-c2nc3ccccc3c(=O)n2N)cc1	3.2%	9.0%	56.2µM*	-11.7%	19.5%	-5.6%
COc1ccccc1NC(=O)c1ccc(CN2C(=O)C(C)=C(c3ccc(C)c(C)c3)S2(=O)=O)cc1	.	.	-8.3%	0.0%	19.6%	.
COc1ccc(NC(=O)c2c(NC(=O)Cc3ccccc3)sc3c2CCCC3)cc1	.	-10.5%	-9.9%	6.6%	?	.
NCCC[C@@H](CC(=O)N[C@@H]1CCCC[C@H]1C(=O)N[C@H](CC(=O)N[C@@H](CCC(=O)O)CC(=O)O)Cc1c[nH]c2ccccc12)NC(=O)C[C@H](Cc1ccccc1)NC(=O)[C@@H]1CNCC[C@H]1N	.	.	.	.	.	1.7%
COCCCNC(=O)c1cccn2c(=O)c3cc4ccccc4cc3nc12	-6.8%	?	2.5%	-12.2%	18.4%	?
O=C(N/N=C/c1ccc([N+](=O)[O-])o1)c1ccc2c(c1)OCO2	.	-6.7%	39.8µM*	-21.3%	?	4.8%
CC(C)=C1C(=O)NN(c2ccc(C)c(Cl)c2)C1=O	-20.3%	-6.9%	?	?	79.4µM*	-1.0%
